Test results reported in the supplement of paper PMC7411054.

What was measured:
Test in all cases: phenotypically active (imaging signature differs from DMSO and reproducible) at any of 0.3-9 uM (binary (1 = active, 0 = inactive)); higher = active
Conditions in all cases: treatment time: 24 h
A549-ACTB-RAB5A = test system: A549-ACTB-RAB5A
Procedure, shortened: (§1)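 Each of fifteen gene-edited A549, HepG2 and WPMY1 reporter lines, marked with BFP for segmentation and GFP and RFP/FusionRed, was treated in four wells at 0.3, 1, 3 or 9 µM for 24 h prior to live imaging. Normalisation of per-well live-cell features used solvent control wells. Deviation needed ≥3 of 4 wells beyond the 95th percentile of control Euclidean distances, and reproducibility needed a median replicate Pearson correlation above the 95th percentile of non-replicates. Both were required for phenotypic activity.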

A549-CANX-COX4 = test system: A549-CANX-COX4
Procedure, shortened: as §1

A549-GM130-SQSTM1 = test system: A549-GM130-SQSTM1
Procedure, shortened: as §1

A549-TP53BP1-CLTA = test system: A549-TP53BP1-CLTA
Procedure, shortened: as §1

A549-TUBA1B-RELA = test system: A549-TUBA1B-RELA
Procedure, shortened: as §1

HepG2-ACTB-RAB5A = test system: HepG2-ACTB-RAB5A
Procedure, shortened: as §1

HepG2-CANX-COX4 = test system: HepG2-CANX-COX4
Procedure, shortened: as §1

HepG2-GM130-SQSTM1 = test system: HepG2-GM130-SQSTM1
Procedure, shortened: as §1

HepG2-TP53BP1-CLTA = test system: HepG2-TP53BP1-CLTA
Procedure, shortened: as §1

HepG2-TUBA1B-RELA = test system: HepG2-TUBA1B-RELA
Procedure, shortened: as §1

WPMY1-ACTB-RAB5A = test system: WPMY1-ACTB-RAB5A
Procedure, shortened: as §1

WPMY1-CANX-COX4 = test system: WPMY1-CANX-COX4
Procedure, shortened: as §1

WPMY1-GM130-SQSTM1 = test system: WPMY1-GM130-SQSTM1
Procedure, shortened: as §1

WPMY1-TP53BP1-CLTA = test system: WPMY1-TP53BP1-CLTA
Procedure, shortened: as §1

WPMY1-TUBA1B-RELA = test system: WPMY1-TUBA1B-RELA
Procedure, shortened: as §1

Measured: phenotypically active

C[C@@H]1O[C@@H](O[C@H]2[C@H](Oc3cc(O)c4c(c3)O[C@H](c3ccc(O)cc3)CC4=O)O[C@H](CO)[C@@H](O)[C@@H]2O)[C@H](O)[C@H](O)[C@H]1O [Naringin hydrate]
inactive: A549-ACTB-RAB5A 0 | A549-CANX-COX4 0 | A549-GM130-SQSTM1 0 | A549-TP53BP1-CLTA 0 | A549-TUBA1B-RELA 0 | HepG2-ACTB-RAB5A 0 | HepG2-CANX-COX4 0 | HepG2-GM130-SQSTM1 0 | HepG2-TP53BP1-CLTA 0 | HepG2-TUBA1B-RELA 0 | WPMY1-ACTB-RAB5A 0 | WPMY1-CANX-COX4 0 | WPMY1-GM130-SQSTM1 0 | WPMY1-TP53BP1-CLTA 0 | WPMY1-TUBA1B-RELA 0

CCOC(=O)C1=C(C)NC(=S)N[C@H]1c1cccc(O)c1 [Monastrol]
inactive: A549-ACTB-RAB5A 0 | A549-CANX-COX4 0 | A549-GM130-SQSTM1 0 | A549-TP53BP1-CLTA 0 | A549-TUBA1B-RELA 0 | HepG2-ACTB-RAB5A 0 | HepG2-CANX-COX4 0 | HepG2-GM130-SQSTM1 0 | HepG2-TP53BP1-CLTA 0 | HepG2-TUBA1B-RELA 0 | WPMY1-ACTB-RAB5A 0 | WPMY1-CANX-COX4 0 | WPMY1-GM130-SQSTM1 0 | WPMY1-TP53BP1-CLTA 0 | WPMY1-TUBA1B-RELA 0

COc1cc2c(cc1OC)CC(=O)N(CCCN(C)C[C@H]1Cc3cc(OC)c(OC)cc31)CC2 [ivabridine]
inactive: A549-ACTB-RAB5A 0 | A549-CANX-COX4 0 | A549-GM130-SQSTM1 0 | A549-TP53BP1-CLTA 0 | A549-TUBA1B-RELA 0 | HepG2-ACTB-RAB5A 0 | HepG2-CANX-COX4 0 | HepG2-GM130-SQSTM1 0 | HepG2-TP53BP1-CLTA 0 | HepG2-TUBA1B-RELA 0 | WPMY1-ACTB-RAB5A 0 | WPMY1-CANX-COX4 0 | WPMY1-GM130-SQSTM1 0 | WPMY1-TP53BP1-CLTA 0 | WPMY1-TUBA1B-RELA 0

COP(=O)(OC)OC(c1ccc(Cl)cc1)P(=O)(OC)OC (stereo not given)
inactive: A549-ACTB-RAB5A 0 | A549-CANX-COX4 0 | A549-GM130-SQSTM1 0 | A549-TP53BP1-CLTA 0 | A549-TUBA1B-RELA 0 | HepG2-ACTB-RAB5A 0 | HepG2-CANX-COX4 0 | HepG2-GM130-SQSTM1 0 | HepG2-TP53BP1-CLTA 0 | HepG2-TUBA1B-RELA 0 | WPMY1-ACTB-RAB5A 0 | WPMY1-CANX-COX4 0 | WPMY1-GM130-SQSTM1 0 | WPMY1-TP53BP1-CLTA 0 | WPMY1-TUBA1B-RELA 0

COCCOC(=O)C1=C(C)NC(C)=C(C(=O)OC(C)C)C1c1cccc([N+](=O)[O-])c1 (stereo not given) [nimodipine]
inactive: A549-ACTB-RAB5A 0 | A549-CANX-COX4 0 | A549-GM130-SQSTM1 0 | A549-TP53BP1-CLTA 0 | A549-TUBA1B-RELA 0 | HepG2-ACTB-RAB5A 0 | HepG2-CANX-COX4 0 | HepG2-GM130-SQSTM1 0 | HepG2-TP53BP1-CLTA 0 | HepG2-TUBA1B-RELA 0 | WPMY1-ACTB-RAB5A 0 | WPMY1-CANX-COX4 0 | WPMY1-GM130-SQSTM1 0 | WPMY1-TP53BP1-CLTA 0 | WPMY1-TUBA1B-RELA 0

Cc1occc(=O)c1O [3-hydroxy-2-methyl-4-pyrone]
inactive: A549-ACTB-RAB5A 0 | A549-CANX-COX4 0 | A549-GM130-SQSTM1 0 | A549-TP53BP1-CLTA 0 | A549-TUBA1B-RELA 0 | HepG2-ACTB-RAB5A 0 | HepG2-CANX-COX4 0 | HepG2-GM130-SQSTM1 0 | HepG2-TP53BP1-CLTA 0 | HepG2-TUBA1B-RELA 0 | WPMY1-ACTB-RAB5A 0 | WPMY1-CANX-COX4 0 | WPMY1-GM130-SQSTM1 0 | WPMY1-TP53BP1-CLTA 0 | WPMY1-TUBA1B-RELA 0

O=C(O)CCNC(=O)c1ccc(/N=N/c2ccc(O)c(C(=O)O)c2)cc1 [balsalazide]
inactive: A549-ACTB-RAB5A 0 | A549-CANX-COX4 0 | A549-GM130-SQSTM1 0 | A549-TP53BP1-CLTA 0 | A549-TUBA1B-RELA 0 | HepG2-ACTB-RAB5A 0 | HepG2-CANX-COX4 0 | HepG2-GM130-SQSTM1 0 | HepG2-TP53BP1-CLTA 0 | HepG2-TUBA1B-RELA 0 | WPMY1-ACTB-RAB5A 0 | WPMY1-CANX-COX4 0 | WPMY1-GM130-SQSTM1 0 | WPMY1-TP53BP1-CLTA 0 | WPMY1-TUBA1B-RELA 0

NS(=O)(=O)Cc1noc2ccccc12 [zonisamide]
inactive: A549-ACTB-RAB5A 0 | A549-CANX-COX4 0 | A549-GM130-SQSTM1 0 | A549-TP53BP1-CLTA 0 | A549-TUBA1B-RELA 0 | HepG2-ACTB-RAB5A 0 | HepG2-CANX-COX4 0 | HepG2-GM130-SQSTM1 0 | HepG2-TP53BP1-CLTA 0 | HepG2-TUBA1B-RELA 0 | WPMY1-ACTB-RAB5A 0 | WPMY1-CANX-COX4 0 | WPMY1-GM130-SQSTM1 0 | WPMY1-TP53BP1-CLTA 0 | WPMY1-TUBA1B-RELA 0

CC1=NN(c2ccc(C(=O)O)cc2)C(=O)/C1=C\c1ccc(-c2cc(C)c(C)cc2[N+](=O)[O-])o1
inactive: A549-ACTB-RAB5A 0 | A549-CANX-COX4 0 | A549-GM130-SQSTM1 0 | A549-TP53BP1-CLTA 0 | A549-TUBA1B-RELA 0 | HepG2-ACTB-RAB5A 0 | HepG2-CANX-COX4 0 | HepG2-GM130-SQSTM1 0 | HepG2-TP53BP1-CLTA 0 | HepG2-TUBA1B-RELA 0 | WPMY1-ACTB-RAB5A 0 | WPMY1-CANX-COX4 0 | WPMY1-GM130-SQSTM1 0 | WPMY1-TP53BP1-CLTA 0 | WPMY1-TUBA1B-RELA 0

O=C(O)c1ccc(N2N=C(Cc3ccccc3)/C(=C/c3ccc(-c4ccccc4F)o3)C2=O)cc1
inactive: A549-ACTB-RAB5A 0 | A549-CANX-COX4 0 | A549-GM130-SQSTM1 0 | A549-TP53BP1-CLTA 0 | A549-TUBA1B-RELA 0 | HepG2-ACTB-RAB5A 0 | HepG2-CANX-COX4 0 | HepG2-GM130-SQSTM1 0 | HepG2-TP53BP1-CLTA 0 | HepG2-TUBA1B-RELA 0 | WPMY1-ACTB-RAB5A 0 | WPMY1-CANX-COX4 0 | WPMY1-GM130-SQSTM1 0 | WPMY1-TP53BP1-CLTA 0 | WPMY1-TUBA1B-RELA 0

O=C(O)C(CO)c1ccccc1 (stereo not given) [Tropic acid]
inactive: A549-ACTB-RAB5A 0 | A549-CANX-COX4 0 | A549-GM130-SQSTM1 0 | A549-TP53BP1-CLTA 0 | A549-TUBA1B-RELA 0 | HepG2-ACTB-RAB5A 0 | HepG2-CANX-COX4 0 | HepG2-GM130-SQSTM1 0 | HepG2-TP53BP1-CLTA 0 | HepG2-TUBA1B-RELA 0 | WPMY1-ACTB-RAB5A 0 | WPMY1-CANX-COX4 0 | WPMY1-GM130-SQSTM1 0 | WPMY1-TP53BP1-CLTA 0 | WPMY1-TUBA1B-RELA 0

C[C@@H]1C(=O)O[C@H]2C[C@@]34[C@H]5C[C@@H](C(C)(C)C)[C@]36[C@@H](OC(=O)[C@@H]6O)O[C@@]4(C(=O)O5)[C@]21O [Ginkgolide A]
inactive: A549-ACTB-RAB5A 0 | A549-CANX-COX4 0 | A549-GM130-SQSTM1 0 | A549-TP53BP1-CLTA 0 | A549-TUBA1B-RELA 0 | HepG2-ACTB-RAB5A 0 | HepG2-CANX-COX4 0 | HepG2-GM130-SQSTM1 0 | HepG2-TP53BP1-CLTA 0 | HepG2-TUBA1B-RELA 0 | WPMY1-ACTB-RAB5A 0 | WPMY1-CANX-COX4 0 | WPMY1-GM130-SQSTM1 0 | WPMY1-TP53BP1-CLTA 0 | WPMY1-TUBA1B-RELA 0
